We go through eleven molecules from PubChem BioAssay.

Molecules are shown by their SMILES.

The assay in a line: small-molecule binders of probe aInhba, primary screen, biochemical, small-molecule microarray, 635/667 nm fluorescence (AID 1148).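 Further: score merges 667nm spot fluorescence with signal-to-noise for antibody binding to printed compounds.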 To be noted: higher = more signal.
Molecule `CON=C(C)CCC(=O)OC[C@H]1O[C@H](C#Cc2ccccc2)C=C[C@@H]1Oc1ccc(C)cc1` registered a composite z-score of -0.016.

Turning to `CC(C)(C)N1C(=O)[C@H]2[C@H]3[C@H](O)[C@H](O)CC(=NOC[C@@H](O)COCc4ccco4)[C@@H]3CC[C@H]2C1=O`, the composite z-score was -0.101.

In turn, `CO[C@@H]1[C@H](O)CO[C@H]1C=Cc1ccccc1` gave a composite z-score of -0.182.

As for `CCN1C(=O)[C@H]2[C@H]3[C@H](O)[C@H](O)CC(=NOCC[C@@H]4C=C[C@H](OC(C)=O)[C@@H](COC(C)=O)O4)[C@@H]3CC[C@H]2C1=O`, the composite z-score is -0.109.

For `CO[C@@H](C1CCCCC1)[C@@H](C)[C@H](OCc1cccc(Br)c1)[C@@H](C)CO`, the composite z-score stood at 0.0442.

Consider `CCOC(=O)CCN1C(=O)[C@H]2[C@H]3[C@H](O)[C@H](O)CC(=NOCC(C)C)[C@@H]3CC[C@H]2C1=O`, for which the composite z-score is -0.0986.

In the case of `CCOC(=O)CCN1C(=O)[C@H]2[C@H]3[C@H](O)[C@H](O)CC(=NO[C@@H]4O[C@H](CO)[C@@H](O)[C@H](O)[C@H]4O)[C@@H]3CC[C@H]2C1=O`, the composite z-score turned out to be 0.0173.

The molecule `CO[C@H]1COC(=O)CC=C[C@@H](C)COC(=O)[C@H]2CCCN2C(=O)CC=C[C@H]1C` returned a composite z-score of -0.108.

For the molecule `CCOC(=O)[C@H](Cc1ccccc1)NC(=O)CCC1CC(OC(=O)NCc2cccc3ccccc23)CC2(CCCC(COC(=O)NCCc3ccccc3OC)O2)O1` (stereo partly specified), the composite z-score was -0.0552.

Molecule `Cc1ccc(S(=O)(=O)N[C@@H]2COC(=O)CC=C[C@@H](C)[C@H](NS(=O)(=O)c3ccc(C)cc3)COC(=O)[C@H](C)NC(=O)CC=C[C@H]2C)cc1` had a composite z-score of -0.121.

`CCN1C(=O)[C@H]2[C@H]3[C@H](O)[C@H](O)CC(=NOCC=C(C)CCC=C(C)C)[C@@H]3CC[C@H]2C1=O` displayed a composite z-score of -0.204.
